Experimental data from PubChem BioAssay (NCI).
About 83,000 compounds went through this panel and 20% of them were active in at least one assay; those are over-represented in the sample as a whole.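 96-well plates, one dose, 48 hours. Percent growth reported; active if below 10.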 Activity calls are given as the source filed them.

What follows are compounds tested on SW-620 colon (assay: NCI-60 one-dose screen, 48 h (100 = growth as untreated, 0 = no growth, -100 = all killed)). Conditions: 10 µM unless noted.
In the case of COc1ccc(OC)c2c1[nH]c(=O)c1c3ccccc3cn21, the growth is reported as -59.8% (active).
In the case of CC1=CC(=O)C(C(C)=Nc2ccccc2Cl)C(=O)O1 (centres undefined), the growth is reported as 91.6% (inactive).
For COc1ccc(C(=O)/C=C/c2c(Cl)nc3c(c(C)nn3-c3ccccc3)c2-c2ccc(Br)cc2)cc1, the growth was 110% (inactive).
In the case of Cc1c(C(N)=O)sc2c1c(=O)n(Cc1ccccc1)c1nnc(SCC(=O)Nc3ccc(Cl)cc3)n21, the growth is reported as 35.6% (inactive).
For Clc1nc(Cl)c2ncn(-c3ccccc3)c2n1, the growth was 36.5% (inactive).
For C[N+]1(CCc2ccccc2)CCC(CCC2CC[N+](C)(CCc3ccccc3)CC2)CC1 (centres undefined), the growth was 98.8% (inactive).
In the case of O[C@@H]1Cc2ccc3ccccc3c2N[C@H](c2ccoc2)C1, the growth is reported as 112% (inactive).
With c1cnc2ccc3ncccc3c2c1 the growth was 100% (inactive).
For CCCCOc1ccc(C(C)(C)c2ccc(OCCCC)cc2)cc1, the growth was 112% (inactive).
c1ccc(-n2nnnc2-c2cccc3ccccc23)cc1 was tested, and the growth was 20.8% (inactive).
With CCCCCCCC/C=C/CCCCCCCC1=NC(C)(C)CN1CCO the growth was -66.3% (active).
In the case of CC[N+](CC)(CCOCCOCC[N+](CC)(CC)Cc1ccc([N+](=O)[O-])cc1)Cc1ccc([N+](=O)[O-])cc1, the growth is reported as 101% (inactive).
With O=C(Nc1ncc([N+](=O)[O-])s1)c1cccc([N+](=O)[O-])c1 the growth was 73.4% (inactive).
In the case of CC(=O)Oc1c(C)c(OC(C)=O)c2c(c1C(C)=O)OC1CC(=O)C(C(C)=O)=C(O)C21C (centres undefined), the growth is reported as 105% (inactive).
In the case of COc1cc(Oc2cc(-c3cccnc3)ccc2NC(=O)Nc2ccc(F)cc2F)cc(OC)c1OC, the growth is reported as 104% (inactive).
For C=C1CC[C@@H]2[C@](C)(COC(C)=O)[C@H](OC(C)=O)CC[C@@]2(C)[C@@H]1CC(Nc1ccc(S(=O)(=O)Nc2cc(C)on2)cc1)C1=CCOC1=O (some centres undefined), the growth was 14.7% (inactive).
With O=C(/C=C/c1ccccc1)CC(c1ccccc1)N1CCOCC1 (centres undefined) the growth was -16.7% (active).
CC[N+](C)(CC)CCCC(C)Nc1ccnc2cc(Cl)ccc12 (centres undefined) was tested, and the growth was 106% (inactive).
CN(CC(=O)N(Cc1ccc(C2CCCCC2)cc1)c1ccc(C(=O)O)cc1)S(=O)(=O)c1c(F)c(F)c(F)c(F)c1F was tested, and the growth was -67% (active).
O=C1c2nsnc2C(=O)c2c(F)c(F)c(F)c(F)c21 was tested, and the growth was -57.3% (active).
For O=C(C(Br)Br)C(Br)C(Br)c1ccccc1 (centres undefined), the growth was -46.9% (active).
With CC/C(=C\c1ccc(N(C)C)cc1)c1nc2ccccc2c(=O)[nH]1 the growth was 120% (inactive).
With COc1cc(-c2cc(C(=O)Nc3nc4ccccc4s3)nc3cc(-c4ccccc4)nn23)cc(OC)c1OC the growth was 55.7% (inactive).
In the case of O=C(c1ccccc1)c1ccccc1Cl, the growth is reported as 106% (inactive).
In the case of O=C(CSc1nc2c(n1Nc1ccccc1)-c1ccccc1SC2)Nc1nc(-c2ccc(Cl)cc2)cs1, the growth is reported as 28.2% (inactive).
For O=c1[nH]c(Cl)nc2c1cnn2-c1ccccc1, the growth was 50.6% (inactive).
With CCn1c2ccccc2c2ccc(C(C)=O)cc21 the growth was 114% (inactive).
COc1cccc(CCC2C(=O)CCCC2=O)c1 was tested, and the growth was 112% (inactive).
For COc1ccc2c(c1)C(=O)/C(=C/c1cccc(OCC(=O)c3ccccc3)c1)CC2, the growth was 66% (inactive).
COc1ccc2c(c1)nc(N)c1c3cc(C)c(C)cc3cn21 was tested, and the growth was 41.9% (inactive).
For CCCCCCCCCCCCCCCCN=C(CC(=O)O)C(=O)O, the growth was 101% (inactive).
With COc1ccccc1[C@H]1c2[nH]c3ccccc3c2C[C@H]2C(=O)N(CCCCCCC(=O)NO)CC(=O)N12 the growth was 15.6% (inactive).
With COc1ccc(-c2cn(-c3ccccc3)c(-c3ccccc3)n2)cc1OC the growth was 5.69% (active).
With Cc1ccc(C(=O)Nc2ccc(Cl)cc2C(=O)NCc2ccccc2)cc1 the growth was 58.9% (inactive).
For CCN1C2=C(SC(=S)C1=C1SC(C(=O)OC)=C(C(=O)OC)S1)SC(=Nc1ccc(OC)cc1)C2=O, the growth was -67.4% (active).
With CCOc1cccc(C2CC(=O)Nc3cc4c(cc32)OCO4)c1 (centres undefined) the growth was 84.2% (inactive).
With COc1ccc(C2CC(c3ccc(OC)c(OC)c3)=NN2C(=O)c2cc(OC)c(OC)c(OC)c2)cc1 (centres undefined) the growth was 20.9% (inactive).

What follows are compounds tested on MCF7 breast in the same assay as above. Conditions: 10 µM unless noted.
In the case of COc1ccc(OC)c2c1[nH]c(=O)c1c3ccccc3cn21, the growth is reported as -78.5% (active).
For CC1=CC(=O)C(C(C)=Nc2ccccc2Cl)C(=O)O1 (centres undefined), the growth was 118% (inactive).
For COc1ccc(C(=O)/C=C/c2c(Cl)nc3c(c(C)nn3-c3ccccc3)c2-c2ccc(Br)cc2)cc1, the growth was 96.7% (inactive).
With Cc1c(C(N)=O)sc2c1c(=O)n(Cc1ccccc1)c1nnc(SCC(=O)Nc3ccc(Cl)cc3)n21 the growth was 31.6% (inactive).
In the case of Clc1nc(Cl)c2ncn(-c3ccccc3)c2n1, the growth is reported as 54.8% (inactive).
For C[N+]1(CCc2ccccc2)CCC(CCC2CC[N+](C)(CCc3ccccc3)CC2)CC1 (centres undefined), the growth was 98.6% (inactive).
In the case of O[C@@H]1Cc2ccc3ccccc3c2N[C@H](c2ccoc2)C1, the growth is reported as 94.5% (inactive).
c1cnc2ccc3ncccc3c2c1 was tested, and the growth was 92% (inactive).
CCCCOc1ccc(C(C)(C)c2ccc(OCCCC)cc2)cc1 was tested, and the growth was 104% (inactive).
For c1ccc(-n2nnnc2-c2cccc3ccccc23)cc1, the growth was 19.8% (inactive).
For CCCCCCCC/C=C/CCCCCCCC1=NC(C)(C)CN1CCO, the growth was -55.5% (active).
For CC[N+](CC)(CCOCCOCC[N+](CC)(CC)Cc1ccc([N+](=O)[O-])cc1)Cc1ccc([N+](=O)[O-])cc1, the growth was 104% (inactive).
For O=C(Nc1ncc([N+](=O)[O-])s1)c1cccc([N+](=O)[O-])c1, the growth was 50.7% (inactive).
In the case of CC(=O)Oc1c(C)c(OC(C)=O)c2c(c1C(C)=O)OC1CC(=O)C(C(C)=O)=C(O)C21C (centres undefined), the growth is reported as 97% (inactive).
For COc1cc(Oc2cc(-c3cccnc3)ccc2NC(=O)Nc2ccc(F)cc2F)cc(OC)c1OC, the growth was 94.2% (inactive).
C=C1CC[C@@H]2[C@](C)(COC(C)=O)[C@H](OC(C)=O)CC[C@@]2(C)[C@@H]1CC(Nc1ccc(S(=O)(=O)Nc2cc(C)on2)cc1)C1=CCOC1=O (some centres undefined) was tested, and the growth was 12.3% (inactive).
For O=C(/C=C/c1ccccc1)CC(c1ccccc1)N1CCOCC1 (centres undefined), the growth was 11.1% (inactive).
In the case of CC[N+](C)(CC)CCCC(C)Nc1ccnc2cc(Cl)ccc12 (centres undefined), the growth is reported as 96.4% (inactive).
CN(CC(=O)N(Cc1ccc(C2CCCCC2)cc1)c1ccc(C(=O)O)cc1)S(=O)(=O)c1c(F)c(F)c(F)c(F)c1F was tested, and the growth was 10.6% (inactive).
O=C1c2nsnc2C(=O)c2c(F)c(F)c(F)c(F)c21 was tested, and the growth was -45.1% (active).
O=C(C(Br)Br)C(Br)C(Br)c1ccccc1 (centres undefined) was tested, and the growth was 69.7% (inactive).
CC/C(=C\c1ccc(N(C)C)cc1)c1nc2ccccc2c(=O)[nH]1 was tested, and the growth was 98.2% (inactive).
In the case of COc1cc(-c2cc(C(=O)Nc3nc4ccccc4s3)nc3cc(-c4ccccc4)nn23)cc(OC)c1OC, the growth is reported as 72.9% (inactive).
With O=C(c1ccccc1)c1ccccc1Cl the growth was 107% (inactive).
For O=C(CSc1nc2c(n1Nc1ccccc1)-c1ccccc1SC2)Nc1nc(-c2ccc(Cl)cc2)cs1, the growth was 68.9% (inactive).
With O=c1[nH]c(Cl)nc2c1cnn2-c1ccccc1 the growth was 84.3% (inactive).
In the case of CCn1c2ccccc2c2ccc(C(C)=O)cc21, the growth is reported as 102% (inactive).
COc1cccc(CCC2C(=O)CCCC2=O)c1 was tested, and the growth was 108% (inactive).
In the case of COc1ccc2c(c1)C(=O)/C(=C/c1cccc(OCC(=O)c3ccccc3)c1)CC2, the growth is reported as 48.7% (inactive).
For COc1ccc2c(c1)nc(N)c1c3cc(C)c(C)cc3cn21, the growth was 16.3% (inactive).
In the case of CCCCCCCCCCCCCCCCN=C(CC(=O)O)C(=O)O, the growth is reported as 86.5% (inactive).
For COc1ccccc1[C@H]1c2[nH]c3ccccc3c2C[C@H]2C(=O)N(CCCCCCC(=O)NO)CC(=O)N12, the growth was 37.7% (inactive).
COc1ccc(-c2cn(-c3ccccc3)c(-c3ccccc3)n2)cc1OC was tested, and the growth was 19.1% (inactive).
For Cc1ccc(C(=O)Nc2ccc(Cl)cc2C(=O)NCc2ccccc2)cc1, the growth was 53.9% (inactive).
CCN1C2=C(SC(=S)C1=C1SC(C(=O)OC)=C(C(=O)OC)S1)SC(=Nc1ccc(OC)cc1)C2=O was tested, and the growth was 4.13% (active).
CCOc1cccc(C2CC(=O)Nc3cc4c(cc32)OCO4)c1 (centres undefined) was tested, and the growth was 82.8% (inactive).
COc1ccc(C2CC(c3ccc(OC)c(OC)c3)=NN2C(=O)c2cc(OC)c(OC)c(OC)c2)cc1 (centres undefined) was tested, and the growth was 27.6% (inactive).
